Experimental data reported in PubChem BioAssay AID618 (Sanford-Burnham Center for Chemical Genomics, 2007).
Hit rate of the full screen: of about 87,000 compounds, about 540 (0.62%) were called active. Where a call stands in place of a potency, no number is given. No rule for the calls is given here. Only a selection was taken, and actives are over-represented in it overall. Potency and affinity values are given separately.

assay: inhibitors of MT1-MMP promoter transcription, cell-based, luciferase reporter, luminescence (AID 618); conditions: MT1-MMP promoter luciferase reporter cells;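 also: actives suppress MT1-MMP promoter-driven transcription so potencies describe inhibitors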

| Compound | outcome |
| --- | --- |
| C=C(C)c1cccc(C(C)(C)NC(=O)N2CCN(CC(N)=O)CC2)c1 | inactive |
| CC[C@H]1CN2CCc3cc(OC)c(OC)cc3[C@@H]2C[C@@H]1C[C@H]1NCCc2cc(OC)c(OC)cc21 | active |
| O=S(=O)(Nc1ccc(-c2nc3cccnc3s2)cc1)c1cccs1 | inactive |
| CCCN(CCC)S(=O)(=O)c1ccc(NS(=O)(=O)c2ccc(F)cc2)cc1 | inactive |
| CCN(Cc1ccccc1)C(c1cc2cc(C)ccc2[nH]c1=O)c1nnnn1CCOC (stereo not given) | inactive |
| CCOC(=O)c1ccc(S(=O)(=O)N2CCN(CC3CC=CCC3)CC2)cc1 (stereo not given) | inactive |
| CCCC1=Nc2cc(C(=O)NCCCOCC)ccc2Sc2ccccc21 | active |
| CC1CN(Cc2nc3c(c(=O)[nH]c(=O)n3C)n2CC(N)=O)CC(C)O1 (stereo not given) | inactive |
| Cc1nc(SCc2cccc(Oc3ccccc3)c2)n[nH]1 | inactive |
| NC(=O)c1cnn2c(C(F)(F)F)cc(-c3ccc(F)cc3)nc12 | inactive |
| Cc1ccc(-c2cc(C(=O)N/N=C/c3ccco3)[nH]n2)cc1 | inactive |
| Cc1c(C(=O)OC2CCC(C)CC2)[nH]c2c1C(=O)CCC2 (stereo not given) | inactive |
| Cc1ccc2[nH]c(C(=O)O)c(-c3ccccc3)c2c1 | inactive |
| c1ccc2[nH]c(-c3ccnc4ccccc34)nc2c1 | inactive |
| O=C(Nc1cnc2ccccc2c1)c1cccnc1 | inactive |
| CC(C)Oc1ccc(C2c3c(oc4ccccc4c3=O)C(=O)N2CCCN2CCOCC2)cc1 (stereo not given) | inactive |
| Cc1sc2nc(CSc3nnc(Cc4cccs4)n3C3CCCCC3)[nH]c(=O)c2c1C | inactive |
| COc1ccc(CCNC(=O)N2CCOCC2)cc1 | inactive |
| C/C=C/COC(=O)c1[nH]c2c(c1C)C(=O)CC(c1ccco1)C2 (stereo not given) | active |
| N#CC1=C(N)Oc2c(ccc3cccnc23)C1c1cccnc1 (stereo not given) | inactive |
| COC(=O)c1ccc2c(c1)C(C)(C)C(/C=C/c1ccc(OC)c(OC)c1OC)=[N+]2C | active |
| COc1cc(NS(=O)(=O)c2ccc3c(c2)n(C)c(=O)n3C)cc(OC)c1 | inactive |
| CN(C)CCNS(=O)(=O)c1ccc(Cl)cc1 | inactive |

| Compound | outcome |
| --- | --- |
| CCC(=O)c1ccc(OCCSc2ncccn2)cc1 | inactive |
| O=C(O)c1ccccc1NC(=O)C1CCCO1 (stereo not given) | inactive |
| CN(C)c1cccc(C(=O)n2cc(C(=O)c3cc(F)ccc3O)cn2)c1 | inactive |
| CCOC(=O)c1[nH]c(C)c(C(=O)Nc2ccc(Cl)cc2)c1C | inactive |
| C/C(=C\C(=O)c1ccc(C)cc1)Nc1cccc(O)c1 | inactive |
| Cc1ccc(C2CC(c3ccco3)n3ncnc3N2)cc1 (stereo not given) | inactive |
| O=C(O)c1ccc(C(=O)Nc2cccc(NC(=O)C3CCCO3)c2)cc1 (stereo not given) | inactive |
| Brc1ccc(NC2=Nc3ccccc3CC2)cc1 | inactive |
| COC(=O)CSc1cc(C(=O)c2nccn2C)c2ccccc2n1 | inactive |
| CCOC(=O)c1[nH]c(C)c(C(=O)N2CCc3ccccc32)c1C | active |
| COc1ccc(NC(=O)c2cc(CN3C(=O)c4ccccc4C3=O)ccc2OC)cn1 | inactive |
| Cc1nnc(SCC(=O)Nc2sc3c(c2C#N)CCCC3)[nH]c1=O | inactive |
| CC1(c2ccccc2)NC(=O)N(CC(=O)N2CCOCC2)C1=O (stereo not given) | inactive |
| COc1ccc(-c2nn(-c3ccccc3)cc2C(=O)N2CCOCC2)cc1 | inactive |
| O=C(O)CN1C(=O)Nc2ccc(Br)cc2C1c1ccccc1 (stereo not given) | inactive |
| O=C(CNC(=O)c1ccc(Br)o1)Nc1cccc(-c2cnc3ccccc3n2)c1 | inactive |
| O=C1CCC(C(=O)OCc2c(Cl)cccc2Cl)N1 (stereo not given) | inactive |
| COCCNC(=O)CNS(=O)(=O)c1ccc2nc(C)sc2c1 | inactive |
| CCn1c(SCC(=O)NCC(=O)Nc2ccc(F)cc2)nnc1-c1cccs1 | inactive |
| Cc1noc(NS(=O)(=O)c2ccc(NC(=O)CSc3nc4ccccc4[nH]3)cc2)c1C | inactive |
| O=C1N(Cc2ccccc2F)c2ccccc2C12OCCCO2 | inactive |
| CC1=CC(C)(C)N(S(=O)(=O)c2ccc(C)cc2)c2cc(C)ccc21 | active |
| C/C(=C1\SC(N2CCOCC2)=NC1=O)c1ccc(C)cc1 | inactive |

| Compound | outcome |
| --- | --- |
| Cc1cnc(NC(=O)COc2ccccc2Cl)s1 | active |
| CCn1c(C(=O)Nc2ccsc2C(=O)OC)cc2sc(Cl)cc21 | inactive |
| COc1ccc(S(=O)(=O)N2C3CCC2CC(NC(=O)NC2CCCCC2)C3)cc1 (stereo not given) | inactive |
| CCN(CCNC(=O)C1CCN(c2nnc(-n3cccc3)s2)CC1)c1ccccc1 | inactive |
| CCC1CCCCN1C(=O)CSc1nnc(-c2ccc3c(c2)OCCO3)o1 (stereo not given) | inactive |
| COCCCNC(=O)CCc1nc2cccnc2n1Cc1ccccc1 | inactive |
| CSc1sc(C(=O)O)c2c1C(=O)CCC2 | inactive |
| CCOC(=O)c1c(NC(=O)CN(CC)CC)sc2c1CCC2 | inactive |
| O=C(CSCc1c(Cl)cccc1Cl)Nc1nccs1 | inactive |
| CN(C)c1ccc2c(c1)OC(N)=C(C#N)C2c1cccc(F)c1 (stereo not given) | active |
| CCCc1nc(SCc2ccccn2)c2c(=O)n(C)c(=O)n(C)c2n1 | inactive |
| Cc1ccc(S(=O)(=O)Nc2ccnc3ccccc23)cc1 | inactive |
| OCCN1CCN(CCCN2c3ccccc3Sc3ccc(Cl)cc32)CC1 | inactive |
| CCn1cc(Br)c(C(=O)Nc2cccc(SC)c2)n1 | inactive |
| O=C(Nc1nc(-c2ccccn2)cs1)C1COc2ccccc2O1 (stereo not given) | inactive |
| COc1cc(SC)ccc1C(=O)Nc1ccccc1 | inactive |
| CCCCOc1ccccc1C1NC(=O)NC(C)=C1C(=O)OCCOCC (stereo not given) | inactive |
| Clc1ccc(-c2nnc(-c3ccccc3)o2)c(Cl)c1 | inactive |
| CCOc1cccc(NC(=O)C2CC(=O)N(C)C2)c1 (stereo not given) | inactive |
| COc1cc(Nc2cc(C)nc3ncnn23)cc(OC)c1OC | inactive |
| COc1ccc(CSc2nnc(C)n2N)cc1 | inactive |
| COc1ccc(C)cc1NC(=O)CSc1nnc(CC(=O)Nc2ccccc2C)n1C | inactive |
| O=C(NCCCN1CCCC1=O)c1cc(=O)c2ccccc2o1 | inactive |

| Compound | outcome |
| --- | --- |
| Cc1nc2cc(NC(=O)N3c4ccccc4CC3C)ccc2o1 (stereo not given) | inactive |
| Cc1csc2nc(CSc3ccc(Cl)cc3)cn12 | inactive |
| COc1ccc(OC)c(C2c3c(oc4ccccc4c3=O)C(=O)N2CCCN(C)C)c1 (stereo not given) | inactive |
| CC(CN1CCOCC1)C(=O)c1ccccc1 (stereo not given) | inactive |
| O=C1CSC(=NC2CCCCC2)N1 | inactive |
| CCOc1ccccc1N1CC(C(=O)N2CCc3ccccc3C2)CC1=O (stereo not given) | inactive |
| Cc1cc(OCC(=O)N2CCc3ccccc3C2)c2c(-c3ccccc3)cc(=O)oc2c1 | inactive |
| CC(=O)N1CCn2c3c(c(=O)c4cc(C)ccc42)CCC31 (stereo not given) | inactive |
| Cc1cccc(-n2nnnc2SC(C)C(=O)NCCC2=CCCCC2)c1 (stereo not given) | inactive |
| COc1ccc(-c2nc3ccccc3c(=O)n2CCN2CCOCC2)cc1 | inactive |
| OC(CN1C2=NCCN2c2ccccc21)c1ccc(Br)cc1 (stereo not given) | inactive |
| CCOC(=O)CNC(=O)c1cc(-c2ccc3c(c2)OCCO3)oc1C | inactive |
| O=C(Nc1cnc2ccccc2c1)c1ccncc1 | inactive |
| Cn1c(NC(=O)CC(C)(C)C)cc(=O)n(C)c1=O | inactive |
| Nc1nc(-c2ccc(Cl)cc2)cn1N | inactive |
| O=C(Cn1ncc2c(=O)oc3ccccc3c21)NCCN1CCN(c2ccccc2F)CC1 | inactive |
| Cc1[nH]nc2c1C(c1ccc(Cl)cc1)C(C#N)=C(N)O2 (stereo not given) | inactive |
| COc1ccc(-c2cc(C(F)(F)F)nc(S(C)(=O)=O)n2)cc1OC | inactive |
| Cc1nn(C)c(C)c1CN(C)C(=O)c1cc2n(n1)C(C(F)(F)F)CC(c1cccs1)N2 (stereo not given) | inactive |
| CN1/C(=C/C=N/n2cnnc2)C(C)(C)c2ccccc21 | inactive |
| Cc1ccc(NC(=O)c2noc3c2CCCCC3)cc1 | inactive |
| O=C1CC(c2ccco2)c2ccc3ccccc3c2N1 (stereo not given) | inactive |
| N#CC1(Nc2ccccc2)C(=O)Nc2ccccc21 (stereo not given) | inactive |

| Compound | outcome |
| --- | --- |
| COc1cccc(C(=O)Nc2ccc(C(=O)O)cc2)c1 | inactive |
| O=C(Nc1ccc2c(c1)OCO2)C1CCCCN1S(=O)(=O)c1ccccc1 (stereo not given) | inactive |
| CCn1c(=O)cc(SCC(=O)Nc2ccccc2N2CCN(C)CC2)c2ccccc21 | inactive |
| COc1cc(C(=O)N/N=C\c2ccccc2)c([N+](=O)[O-])c(OC)c1OC | inactive |
| COC(=O)c1ccc(OC(=O)c2ccc(OC)c(OC)c2)c(OC)c1 | inactive |
| CCCCc1ccc(Nc2nc(CCC)cc(=O)[nH]2)cc1 | inactive |
| Clc1ccc(-c2nnc(SCc3ccon3)o2)c(Cl)c1 | active |
| COc1cccc(N2CCN(c3ncnc4c3[nH]c3ccccc34)CC2C)c1 (stereo not given) | inactive |
| O=C(OC1CCOC1=O)c1ccc(-c2nc3ccccc3s2)s1 (stereo not given) | inactive |
| c1ccc(Cn2c(Nn3cnnc3)nc3ccccc32)cc1 | inactive |
| Cc1c(C(N)=O)sc2nc(-c3ccccc3)cn12 | inactive |
| CCOC(=O)N1CCN(C(=O)c2ccc(CS(=O)(=O)c3ccc(OC)cc3)o2)CC1 | inactive |
| CN(C)CCCN1c2ccccc2Sc2ccc(Cl)cc21 | inactive |
| c1ccc(Cn2c(-c3cncs3)nc3ccccc32)cc1 | inactive |
| Cc1cc(C(F)(F)F)n2ncc(-c3ccc(F)cc3)c2n1 | inactive |
| COC(=O)c1ccc(OC)c(CSc2nnc(-c3ccc(C(C)(C)C)cc3)o2)c1 | inactive |
| COc1ccc(N=C2SCC(=O)N2c2ccc(OC)cc2)cc1 | inactive |
| COc1ccc(-c2cc(C(F)(F)F)n3nc(C(=O)N4CCCCC4)cc3n2)cc1OC | inactive |
| Cc1cc2c(N)cccc2nn1 | inactive |
| CC(=O)Nc1ccc(S(=O)(=O)N2CCC(c3nc4ccc(C)cc4[nH]3)CC2)cc1 | inactive |
| CCCNC(=O)Cn1cnc2sc(C(=O)NCCN(CC)CC)c(C)c2c1=O | inactive |
| CCN1CC=C2C(C#N)=C(N)C(C#N)(C#N)[C@H](c3ccoc3)[C@H]2C1 | inactive |
| CCOC(=O)CCSc1nc(C)c2cc(C)c(C)cc2n1 | inactive |
